In the library only some 1.6% were active in any assay of this set; here they are far more common.
KCNQ2 inh: rat KCNQ2 potassium channel inhibitors, primary screen, cell-based, CHO-K1, FluxOR thallium flux, B-score. actives 1.1% (n = 310,000). B-score at 10 µM. 20 min; active compounds read low. Potassium voltage-gated channel subfamily KQT member 2 (Rattus norvegicus), O88943. AID 2156, 2009;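 active means fluorescence ratio B-score at most minus 3 library SDs, with starting brightness B-score within 2 library SDs, cut at about -5.5 in these data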
KCNQ2 enhance: potentiators of rat KCNQ2 potassium channel | CHO-K1 KCNQ2, FluxOR thallium flux fluorescence; active compounds read high | actives 0.54% (n = 310,000) | B-score at 10 µM | Potassium voltage-gated channel subfamily KQT member 2 (Rattus norvegicus), O88943;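 active means fluorescence ratio B-score at least 3 SD of library B-scores, with initial fluorescence B-score within 3 of them, cut at about 5.3 in these data; same plate scores as AID 2156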;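 further: B-score of peak minus minimum over baseline fluorescence ratio after K+ and Tl+ stimulus; positive B-score means potentiation of KCNQ2 with more thallium influx and brighter signal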
Kir21 conf inh: mouse Kir2.1 channel blockers, retest, confirmation, cell-based, FluxOR thallium flux, duplicate. Tl flux remaining, % of negative control (active compounds read low), % at 10 µM. actives 41% (n = 2,300). Kir2.1-expressing cells, FluxOR thallium flux fluorescence; active compounds read low. AID 2032, 2009. shares compounds with KCNQ2 enhance;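 active means Primary-screen hit whose thallium flux fell at least 3 control SD below untreated wells in both duplicates, with normal baseline fluorescence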;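 further: 0% = blank wells without stimulus and 100% = stimulated no-compound controls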
HEK293 ctr: parental HEK293 activity in Kir2.1 inhibitor counter-screen | shares compounds with KCNQ2 enhance | parental HEK293 cells, FluxOR thallium flux fluorescence; 0% = unstimulated blank wells | FluxOR signal as % of negative control (100 = no effect), % at 10 µM | actives 19% (n = 2,300) | AID 2105;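 active means dye signal at least 3 control SD above or below untreated wells in both duplicates, raw fluorescence within 3, either direction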;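 further: percent is based on the flux ratio of peak minus minimum fluorescence over baseline F0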
CHO-K1 Tl ctr: nonspecific thallium flux increase in parental CHO-K1, confirmation, counter-screen for KCNQ2 potentiator project, cell-based, FluxOR thallium flux, duplicate. actives 43% (n = 1,200). AID 2282, 2010. parental CHO-K1 cells, FluxOR thallium flux fluorescence; zero = vehicle mean+3SD, 100% = vehicle-minus-blank window. shares compounds with KCNQ2 enhance. activity increase over 3SD of controls, % at 10 µM;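 active means signal rise of at least 3 SD above the untreated control mean, in both duplicate wells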;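 further: counter screen of KCNQ2 potentiator hits so any rise reflects channel-independent effects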
KCNQ1 sel pot: human KCNQ1 channel potentiation off-target, confirmation, selectivity assay for KCNQ2 potentiator project, cell-based, CHO, FluxOR thallium flux; shares compounds with KCNQ2 enhance; CHO KCNQ1 stable, FluxOR thallium flux fluorescence; beyond 3SD, as % of vehicle-control signal; activation over 3SD threshold, % at 10 µM; actives 28% (n = 1,200);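 active means fluorescence ratio rise of at least 3 SD of vehicle wells above their mean, in both replicate wells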;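 further: 0% = vehicle mean plus 3 SD and 100% = vehicle minus unstimulated blank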
KCNQ2 pot confirm: rat KCNQ2 channel potentiators, confirmation, cell-based, CHO, FluxOR thallium flux, duplicate. shares compounds with KCNQ2 enhance. CHO-KCNQ2 cells, FluxOR thallium flux fluorescence. potentiation, less the hit threshold, % at 10 µM. actives 68% (n = 1,200);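 active means fluorescence ratio rising 3 SD or more over the vehicle control mean in both replicates, plus primary screen hit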;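 further: peak minus minimum thallium fluorescence divided by baseline after K/Tl stimulus; 0% = vehicle mean plus 3 SD and 100% = vehicle minus unstimulated blank difference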
Kir2-1 sel: mouse Kir2.1 channel activation off-target, confirmation, selectivity assay for KCNQ2 potentiator project, cell-based, HEK293, FluxOR thallium flux; shares compounds with KCNQ2 enhance; HEK293 Kir2.1, FluxOR thallium flux fluorescence; activity over 3SD threshold, % at 10 µM; actives 2% (n = 1,200); AID 2345, 2010;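 active means fluorescence ratio rise of at least 3 SD above the vehicle-control mean, seen in both replicates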;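 further: 0% = vehicle mean plus 3 SD and 100% = vehicle minus no-stimulus blank window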
KCNQ2 W236L MoA: potentiators of retigabine-insensitive KCNQ2 W236L, mechanism study for KCNQ2 potentiator project, cell-based, rat KCNQ2 W236L, CHO, automated patch clamp. actives 10% (n = 940). current increase over 3SD of negative controls (%), active compounds read high, % at 25 µM. shares compounds with KCNQ2 enhance. automated patch clamp current;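 active means current increase at least 3 SD of the untreated controls above them in both duplicate recordings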
Target sequence (O88943 whole entry W236L, looked up): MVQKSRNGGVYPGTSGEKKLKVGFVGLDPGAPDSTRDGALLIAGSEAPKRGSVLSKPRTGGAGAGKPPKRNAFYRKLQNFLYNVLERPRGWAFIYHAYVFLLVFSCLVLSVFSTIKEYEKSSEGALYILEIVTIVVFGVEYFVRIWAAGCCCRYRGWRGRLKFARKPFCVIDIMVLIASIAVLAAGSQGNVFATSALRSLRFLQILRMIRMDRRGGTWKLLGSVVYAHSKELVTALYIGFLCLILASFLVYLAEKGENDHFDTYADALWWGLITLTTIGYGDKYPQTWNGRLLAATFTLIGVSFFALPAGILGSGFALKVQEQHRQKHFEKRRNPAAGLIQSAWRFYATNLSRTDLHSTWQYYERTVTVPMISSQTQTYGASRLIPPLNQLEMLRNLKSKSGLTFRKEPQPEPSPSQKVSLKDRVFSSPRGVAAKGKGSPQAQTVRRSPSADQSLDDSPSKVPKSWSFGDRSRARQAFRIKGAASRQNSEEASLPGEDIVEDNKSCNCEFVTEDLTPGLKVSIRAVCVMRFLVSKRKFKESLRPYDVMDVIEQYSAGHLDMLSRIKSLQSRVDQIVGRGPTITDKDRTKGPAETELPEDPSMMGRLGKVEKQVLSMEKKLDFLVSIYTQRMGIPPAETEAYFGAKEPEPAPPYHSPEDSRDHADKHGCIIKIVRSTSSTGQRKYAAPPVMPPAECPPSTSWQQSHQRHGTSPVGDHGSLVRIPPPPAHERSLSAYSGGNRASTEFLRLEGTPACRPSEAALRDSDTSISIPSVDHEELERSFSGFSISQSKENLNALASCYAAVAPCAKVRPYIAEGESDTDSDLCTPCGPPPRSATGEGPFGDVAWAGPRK
* hit, by the source's call; i = inactive; . = not tested or not shown.

SMILES	KCNQ2 inh	KCNQ2 enhance	Kir21 conf inh	HEK293 ctr	others
Cc1cc(=O)oc2cc(OC(=O)c3ccco3)ccc12	i	0.19	i	i
CC(=O)NCCc1nc2cc(NC(=O)c3ccc(F)cc3)ccc2n1C	i	.	.	.
CCC(NC(=S)NCc1ccc(F)cc1)c1ccc(C(C)C)cc1 (configuration not stated)	i	7.15*	i	i	CHO-K1 Tl ctr=78.1*;KCNQ1 sel pot=-12.9;KCNQ2 pot confirm=21.4*;Kir2-1 sel=-28.8;KCNQ2 W236L MoA=i
O=C(Cn1c2c(c(-c3ccccc3)cc1=O)CCCC2)N1CCCCCC1	i	8.39*	i	i	CHO-K1 Tl ctr=34.5*;KCNQ1 sel pot=18.9*;KCNQ2 pot confirm=12.3*;Kir2-1 sel=-32.1;KCNQ2 W236L MoA=i
CN1/C(=C\C(=O)c2cccnc2)C(C)(C)c2ccccc21	i	.	.	.
CCCN1C(=O)/C(=C/c2ccc(C)o2)SC1=Nc1ccc(OC)cc1	i	.	.	.
Cn1ncc2c(O/N=C(\N)c3ccc(C(F)(F)F)cc3)ncnc21	i	5.95*	i	i	CHO-K1 Tl ctr=20.4*;KCNQ1 sel pot=5.7*;KCNQ2 pot confirm=-5.1;Kir2-1 sel=-18.2
COC(=O)c1cc(=O)n(Cc2ccc(OC)c(OC)c2)c(=Nc2ccc(F)cc2)s1	i	.	.	.
O=S(=O)(O)c1ccc(SCc2ccccc2)nc1	i	0.87	.	.
N=c1c2c(-c3ccccc3)c(-c3ccccc3)n(Cc3ccco3)c2ncn1CCCO	i	.	.	.
CC(C)C[C@H](NC(=O)Nc1cccc(Cl)c1)C(=O)O	i	.	.	.
CCOCc1cn(CC(=O)c2ccc(Cl)cc2)c(C)nc1=N	i	1.82	.	.
Cc1ccc(-n2cc(C(=O)c3ccc(N4CCN(C)CC4)cc3)nn2)cc1Cl	i	.	.	.
Cc1ccc(S(=O)(=O)N(C)c2nc3ccccc3[nH]c2=S)cc1	i	5.57*	i	154.0%*	CHO-K1 Tl ctr=-26.0;KCNQ1 sel pot=-6.3;KCNQ2 pot confirm=-3.3;Kir2-1 sel=-34.7
O=C(CCC1CCCCC1)Nc1ccccc1O	i	4.5	.	.
Cc1cc(C)n(-c2nc(SCC(=O)O)c3c4c(sc3n2)COC(C)(C)C4)n1	i	.	.	.
O=c1[nH]nc(SCc2ccccc2)c(=O)[nH]1	i	1.82	.	.
C/C(=N\NC(=O)c1nonc1N)c1cccs1	i	.	.	.
COCCn1c(=S)[nH]c2cc(C(=O)NCCCN3CCOCC3)ccc2c1=O	i	.	.	.
COc1ccc(CN2CCCN(S(=O)(=O)c3ccc(Br)cc3)CC2)cc1	i	.	55.5%*	i
COc1ccc(/C=C(\NC(=O)c2ccc([N+](=O)[O-])cc2)C(=O)NCCCn2ccnc2)cc1	i	.	.	.
O=C(COc1ccccc1)NCC(c1ccco1)N1CCN(c2ccc(F)cc2)CC1 (configuration not stated)	i	.	.	.
COC(=O)c1ccc(NC(=O)CCN2CCCCC2)cc1	i	0.3	.	.
O=C(CCCN1CCC(O)(c2ccc(Cl)cc2)CC1)c1ccc(F)cc1	i	.	34.5%*	i
COc1ccccc1NC(=O)C1=C(C)Nc2ncnn2C1c1ccccc1C (configuration not stated)	i	0.97	.	.
SMILES	KCNQ2 inh	KCNQ2 enhance	Kir21 conf inh	HEK293 ctr	others
Cc1ccc(/C=N/Nc2nc(C(C)(C)C)cs2)o1	i	6.92*	i	70.5%*	CHO-K1 Tl ctr=-8.2;KCNQ1 sel pot=-27.0;KCNQ2 pot confirm=-3.0;Kir2-1 sel=-32.9;KCNQ2 W236L MoA=i
CNc1cc(CSc2ccc(Cl)cc2)nc(C)n1	i	1.22	.	.
CCn1c2ccccc2c2cc(Nc3cc(C)nc4ncnn34)ccc21	i	0.69	67.0%*	i
CC(C)c1ccc(NC(=O)N2CCN(S(=O)(=O)c3ccccc3)CC2)cc1	i	7.33*	.	.	CHO-K1 Tl ctr=-15.2;KCNQ1 sel pot=-20.0;KCNQ2 pot confirm=-6.4;Kir2-1 sel=-51.3;KCNQ2 W236L MoA=i
CCNC(=O)c1cc2c(=O)n3cccc(C)c3nc2n(Cc2ccc(C)cc2)c1=N	i	1.04	.	.
CC(C)CN1CCC(=O)N(CCSc2ccccc2)CC1	i	0.06	.	.
Cc1ccc(C(=O)Nc2nc3ccccc3c(=O)s2)cc1	i	6.07*	i	254.5%*	CHO-K1 Tl ctr=-14.0;KCNQ1 sel pot=-15.3;KCNQ2 pot confirm=-2.5;Kir2-1 sel=-17.3
O=C(CSc1nccc(=O)[nH]1)NC1CCCC1	i	0.13	.	.
N#CC1=C(SCc2ccccc2)NC(=O)CC1c1ccccc1 (configuration not stated)	i	.	41.0%*	i
COc1ccc(NC(=O)COC(=O)CC2CC3CCC2C3)c([N+](=O)[O-])c1 (configuration not stated)	i	.	.	.
COc1cc(NS(=O)(=O)c2ccc(NC(=S)Nc3ccccc3)cc2)nc(OC)n1	i	.	.	.
Cc1ccc(NC(=O)c2cnc3ccccc3n2)cc1C	i	.	.	.
O=C(CCc1ccc(S(=O)(=O)N2CCOCC2)cc1)Nc1ccc(N2CCOCC2)cc1	i	0.71	.	.
Cc1cc2c(c(=O)n1Cc1cccnc1)C(c1ccc(F)cc1)C(C#N)=C(N)O2 (configuration not stated)	i	.	.	.
CC(=O)c1cc(CN2C(=O)CCC2=O)cs1	i	.	.	.
CCC(C)c1ccccc1OCCCNC1CCCC1 (configuration not stated)	i	1.29	63.0%*	i

From PubChem BioAssay
